Inconclusive results are not listed. Activity calls are given as the source filed them. Unless noted, calls come from the whole dose curve; as a rule, active = well fitted curve in the direction sought with a large enough effect in the repeat runs; inconclusive = weak or mixed curves; inactive = no such curve, though single readings can be large; an effect the other way counts as inactive or inconclusive.
What was measured:
[1] = qHTS assay to identify small molecule antagonists of the progesterone receptor (PR) signaling pathway - cell viability counter screen (AID 1346798); note: nearly all actives have a fitted effect of over 50% in size; note: potency is the fitted concentration of half-maximal effect;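 for activity change, negative = cytotoxicity: HEK293T PR-UAS-bla cells stimulated with the agonist R5020; series mostly up to about 92 µM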
Method in brief: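 HEK293T PR-UAS-bla, 2% charcoal-stripped FBS; 4 hr pre-plate; cpd + R5020, 16 h 37C; LiveBLAzer read first; then CellTiter-Glo 30 min RT, luminescence.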

[2] = qHTS assay to identify small molecule agonists of the progesterone receptor (PR) signaling pathway - cell viability counter screen (AID 1346799; calls by dose curve; note: nearly all actives have a fitted effect of over 45% in size; note: potency is the fitted concentration of half-maximal effect)
Method in brief: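 Luminescence from CellTiter-Glo, added after the beta-lactamase FRET read in the same wells, gave cytotoxicity in PR-UAS-bla HEK293T cells treated with compounds for 16 hr at 37C.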

[3] = qHTS assay to identify small molecule antagonists of the TGF-beta/Smad signaling pathway - cell viability counter screen (AID 1346824); note: nearly all actives have a fitted effect of over 50% in size
Method in brief: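 Cytotoxicity counter-screen run in the same wells as the beta-lactamase Smad reporter read: CellTiter-Glo luminescence after 30 min at room temperature. HEK 293T SBE-bla cells had 5 hr compound exposure at 37 C with TGF-beta1 (0.25 ng/mL stock).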

[4] = qHTS assay to identify small molecule agonists of the TGF-beta/Smad signaling pathway - cell viability counter screen (AID 1346829); note: top concentration of the series differs between compounds; nearly all actives have a fitted effect of over 45% in size
Method in brief: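 In parallel with the Smad reporter read, viability of HEK 293T cells stably carrying SBE-bla is quantified by ATP luminescence following 5 hr compound treatment.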

[5] = qHTS assay to identify small molecule agonists of the TGF-beta/Smad signaling pathway (AID 1346859; active = well fitted activation curve with a large enough effect in the signal ratio in the repeat runs, not every such curve was filed as active; the % refers to the signal ratio; note: series mostly up to about 77 µM)
Method in brief: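 SBE-bla HEK 293T, 4,000 cells/well, plated o/n; cpd in DMSO, 5 hr, 37 C/5% CO2; B/G FRET substrate 2 hr RT; ex 405, em 460/530 nm.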

[6] = Caspase-3/7 induction in HepG2 cells by small molecules, qHTS assay (AID 1346978); note: nearly all actives have a fitted effect of over 15% in size
Method in brief: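 Caspase-3/7 induction was measured by Caspase-Glo 3/7 luminescence (30 min, room temperature) after a 17 hr compound exposure of wild-type HepG2 cells seeded at 2,000 per well and pre-incubated 5 hr.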

[7] = Caspase-3/7 induction in CHO-K1 cells by small molecules, qHTS cell viability counter screen (AID 1346979); note: nearly all actives have a fitted effect of over 35% in size; note: potency is the fitted concentration of half-maximal effect
Method in brief: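 Cells (CHO-K1, wild type) are plated at 1,500 per well and incubated 5hr. Test compounds in DMSO are then pinned in, followed by 16hr at 37C and 5% CO2. Viability is read by CellTiter-Fluor fluorescence after 1hr.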

[8] = Caspase-3/7 induction in CHO-K1 cells by small molecules, qHTS assay (AID 1346980); note: nearly all actives have a fitted effect of over 15% in size
Method in brief: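 Luminescent Caspase-Glo 3/7 read (30min, room temperature) quantified apoptosis induction. Cells were wild-type CHO-K1, treated with compound for 17hr at 37 C and 5% CO2.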

[9] = Caspase-3/7 induction in HepG2 cells by small molecules, qHTS cell viability counter screen (AID 1346981); note: series mostly up to about 92 µM; nearly all actives have a fitted effect of over 30% in size
Method in brief: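 Counter screen for cytotoxicity: HepG2 exposed 16 hr to compounds, then CellTiter-Fluor viability signal (fluorescence, 1 hr reagent incubation).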

[10] = biological target: Nuclear receptor subfamily 1 group I member 2 (Homo sapiens) (UniProt O75469); assay: Human pregnane X receptor (PXR) small molecule agonists, qHTS assay (AID 1346982); note: nearly all actives have a fitted effect of over 35% in size; note: potency is the fitted concentration of half-maximal effect
Sequence of Nuclear receptor subfamily 1 group I member 2 (Homo sapiens) (O75469 whole entry, looked up): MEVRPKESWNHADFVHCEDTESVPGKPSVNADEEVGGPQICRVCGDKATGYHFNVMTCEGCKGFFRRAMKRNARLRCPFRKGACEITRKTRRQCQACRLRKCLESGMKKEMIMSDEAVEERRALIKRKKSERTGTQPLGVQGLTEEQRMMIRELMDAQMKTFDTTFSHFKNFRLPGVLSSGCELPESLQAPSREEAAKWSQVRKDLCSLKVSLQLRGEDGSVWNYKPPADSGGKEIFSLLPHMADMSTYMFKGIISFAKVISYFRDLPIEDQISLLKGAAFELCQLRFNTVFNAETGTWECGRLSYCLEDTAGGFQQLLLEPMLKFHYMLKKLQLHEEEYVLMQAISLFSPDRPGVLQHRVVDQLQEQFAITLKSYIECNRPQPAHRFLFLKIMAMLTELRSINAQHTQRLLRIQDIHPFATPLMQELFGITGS
Method in brief: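 Luminescence (ONE-Glo, 30 min RT) after 24 hr compound exposure of PXR-Luc HepG2 cells; cells rested 5 hr post-plating in 5% charcoal-stripped FBS medium.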

[11] = biological target: Cytochrome P450 2C19 (Homo sapiens) (UniProt P33261); assay: Cytochrome P450 Family 2 Subfamily C Member 19 (CYP2C19) small molecule antagonists: luciferase reporter qHTS assay (AID 1671197); note: nearly all actives have a fitted effect of over 65% in size; note: potency is the fitted concentration of half-maximal effect; for activity change, negative = inhibition: series mostly up to about 120 µM
Sequence of Cytochrome P450 2C19 (Homo sapiens) (P33261 whole entry, looked up): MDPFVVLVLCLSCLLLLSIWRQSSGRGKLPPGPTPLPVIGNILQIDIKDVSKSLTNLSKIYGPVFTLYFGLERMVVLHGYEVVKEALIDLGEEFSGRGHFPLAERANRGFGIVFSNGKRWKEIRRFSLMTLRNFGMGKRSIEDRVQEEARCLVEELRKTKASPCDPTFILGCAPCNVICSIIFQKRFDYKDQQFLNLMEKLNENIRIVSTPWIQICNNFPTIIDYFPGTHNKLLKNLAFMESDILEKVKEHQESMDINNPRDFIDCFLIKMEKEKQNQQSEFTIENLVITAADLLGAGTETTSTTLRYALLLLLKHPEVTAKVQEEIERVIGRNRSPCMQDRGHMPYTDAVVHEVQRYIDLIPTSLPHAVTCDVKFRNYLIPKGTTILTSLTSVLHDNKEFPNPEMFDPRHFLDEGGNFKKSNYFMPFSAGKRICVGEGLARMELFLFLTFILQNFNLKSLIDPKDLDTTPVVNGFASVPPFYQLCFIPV
Method in brief: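 Compounds were tested on CYP2C19 activity via proluciferin conversion to luciferin. The 37C, 1 h reaction followed NADPH addition; detection reagent stopped it.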

[12] = biological target: Cytochrome P450 2C9 (Homo sapiens) (UniProt P11712); assay: Cytochrome P450 Family 2 Subfamily C Member 9 (CYP2C9) small molecule antagonists: luciferase reporter qHTS assay (AID 1671198); note: nearly all actives have a fitted effect of over 50% in size; note: potency is the fitted concentration of half-maximal effect; for activity change, negative = inhibition: series mostly up to about 120 µM
Sequence of Cytochrome P450 2C9 (Homo sapiens) (P11712 whole entry, looked up): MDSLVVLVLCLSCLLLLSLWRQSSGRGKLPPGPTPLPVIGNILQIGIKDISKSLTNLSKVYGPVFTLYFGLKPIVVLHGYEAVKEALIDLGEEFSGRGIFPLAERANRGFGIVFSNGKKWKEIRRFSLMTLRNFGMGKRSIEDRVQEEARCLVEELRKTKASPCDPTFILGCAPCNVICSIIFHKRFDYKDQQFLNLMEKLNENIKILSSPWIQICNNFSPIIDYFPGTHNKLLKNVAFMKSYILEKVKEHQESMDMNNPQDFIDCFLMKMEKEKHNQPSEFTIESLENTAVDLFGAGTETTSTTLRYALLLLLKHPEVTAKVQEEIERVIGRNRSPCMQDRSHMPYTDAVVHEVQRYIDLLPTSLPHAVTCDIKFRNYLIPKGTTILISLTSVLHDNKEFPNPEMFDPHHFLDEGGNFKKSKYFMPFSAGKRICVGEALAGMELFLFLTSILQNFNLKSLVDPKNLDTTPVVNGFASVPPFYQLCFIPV
Method in brief: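 Enzyme-substrate mix preincubated with compound 10 min at room temperature; reaction started with NADPH regeneration solution, 1 h 37C. Luminescent luciferin product read after 20 min detection reagent.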

[13] = biological target: Cytochrome P450 1A2 (Homo sapiens) (UniProt P05177); assay: Cytochrome P450 Family 1 Subfamily A Member 2 (CYP1A2) small molecule antagonists: luciferase reporter qHTS assay (AID 1671199); note: nearly all actives have a fitted effect of over 50% in size; note: potency is the fitted concentration of half-maximal effect; for activity change, negative = inhibition: series mostly up to about 120 µM
Sequence of Cytochrome P450 1A2 (Homo sapiens) (P05177 whole entry, looked up): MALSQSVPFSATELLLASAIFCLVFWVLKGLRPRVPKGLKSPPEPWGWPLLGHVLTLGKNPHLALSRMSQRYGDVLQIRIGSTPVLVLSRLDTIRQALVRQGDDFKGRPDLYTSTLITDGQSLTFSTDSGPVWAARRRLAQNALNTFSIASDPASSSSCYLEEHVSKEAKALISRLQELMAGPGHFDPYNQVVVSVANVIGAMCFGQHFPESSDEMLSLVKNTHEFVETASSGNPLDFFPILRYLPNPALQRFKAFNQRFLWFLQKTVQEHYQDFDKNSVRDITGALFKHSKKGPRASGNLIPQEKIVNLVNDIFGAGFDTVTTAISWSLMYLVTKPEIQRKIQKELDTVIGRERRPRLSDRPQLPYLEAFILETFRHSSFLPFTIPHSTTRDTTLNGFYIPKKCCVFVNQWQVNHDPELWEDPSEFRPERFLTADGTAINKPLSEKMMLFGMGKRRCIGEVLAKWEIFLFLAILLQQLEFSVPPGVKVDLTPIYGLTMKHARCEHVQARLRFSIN
Method in brief: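 Signal from luciferin formed by CYP1A2 from a proluciferin substrate is read as luminescence, expressed in relative luminescence units. Compounds sit with enzyme 10 min, NADPH-driven reaction runs 1 h, all at room temperature.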

[14] = biological target: Thyrotropin-releasing hormone receptor (Homo sapiens) (UniProt P34981); assay: qHTS assay to identify small molecule antagonists of the thyrotropin-releasing hormone receptor (TRHR) signaling pathway (AID 1346877; active = well fitted inhibition curve with a large enough effect in the repeat runs, not every such curve was filed as active; note: series mostly up to about 51 µM)
Sequence of Thyrotropin-releasing hormone receptor (Homo sapiens) (P34981 whole entry, looked up): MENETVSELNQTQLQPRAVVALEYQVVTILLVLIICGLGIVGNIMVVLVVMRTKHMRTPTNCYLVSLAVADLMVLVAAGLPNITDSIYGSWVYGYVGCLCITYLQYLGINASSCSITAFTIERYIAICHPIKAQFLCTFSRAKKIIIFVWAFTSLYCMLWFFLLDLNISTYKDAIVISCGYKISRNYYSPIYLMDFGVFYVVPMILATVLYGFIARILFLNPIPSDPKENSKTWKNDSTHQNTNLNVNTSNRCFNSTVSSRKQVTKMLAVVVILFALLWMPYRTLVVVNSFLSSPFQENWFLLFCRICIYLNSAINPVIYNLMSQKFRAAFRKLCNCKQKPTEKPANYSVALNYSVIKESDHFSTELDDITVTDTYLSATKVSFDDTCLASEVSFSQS
Method in brief: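 In this cell-based calcium flux format, HEK293 cells expressing TRHR received test compound for 5 min before the agonist TRH (1 nM final). Dye loading lasted 2 h at 37 °C.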

[15] = biological target: Thyrotropin-releasing hormone receptor (Homo sapiens) (UniProt P34981); assay: qHTS assay to identify small molecule agonists of the thyrotropin-releasing hormone receptor (TRHR) signaling pathway (AID 1346891; calls by dose curve; note: series mostly up to about 58 µM)
Method in brief: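 Intracellular calcium rise, read as fluorescence every second for 3 min, served as the agonist signal in dye-loaded HEK293 cells expressing TRHR; each compound ran at 15 concentrations in triplicate.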

[16] = Human pregnane X receptor (PXR) small molecule agonists, qHTS cell viability counter screen (AID 1346977); note: nearly all actives have a fitted effect of over 50% in size
Method in brief: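 PXR-Luc HepG2, 2,000 cells/well, 5% charcoal-stripped FBS; 5hr settle; cpd 24hr, 37C/5% CO2; CellTiter-Fluor at 23hr, read 1hr later (fluorescence).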

[17] = biological target: Cytochrome P450 2D6 (Homo sapiens) (UniProt P10635); assay: Cytochrome P450 Family 2 Subfamily D Member 6 (CYP2D6) small molecule antagonists: luciferase reporter qHTS assay (AID 1671196); note: nearly all actives have a fitted effect of over 50% in size; note: potency is the fitted concentration of half-maximal effect; for activity change, negative = inhibition: series mostly up to about 120 µM
Sequence of Cytochrome P450 2D6 (Homo sapiens) (P10635 whole entry, looked up): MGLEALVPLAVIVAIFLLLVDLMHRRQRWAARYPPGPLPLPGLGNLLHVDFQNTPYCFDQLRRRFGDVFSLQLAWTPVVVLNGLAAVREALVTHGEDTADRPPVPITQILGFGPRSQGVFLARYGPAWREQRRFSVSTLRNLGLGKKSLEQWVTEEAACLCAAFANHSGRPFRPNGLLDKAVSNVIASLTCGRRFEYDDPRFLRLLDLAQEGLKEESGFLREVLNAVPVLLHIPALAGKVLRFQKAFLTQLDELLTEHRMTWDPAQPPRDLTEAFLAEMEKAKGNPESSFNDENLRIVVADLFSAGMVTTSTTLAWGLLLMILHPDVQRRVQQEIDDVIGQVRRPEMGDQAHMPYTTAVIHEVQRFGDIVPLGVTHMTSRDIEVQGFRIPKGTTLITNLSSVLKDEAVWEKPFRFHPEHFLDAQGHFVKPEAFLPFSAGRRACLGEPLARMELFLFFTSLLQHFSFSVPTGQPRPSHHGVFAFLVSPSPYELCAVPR
Method in brief: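 Inhibition of CYP2D6 was gauged by loss of luminescence, since light produced tracks the luciferin generated from a proluciferin substrate. A 10 min room-temperature preincubation preceded 1 h NADPH-supported turnover.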
% is set by controls: 0 for no effect and ±100 for the full control effect.

CC(COC(=O)c1ccccc1)OC(=O)c1ccccc1 (stereo not given)
inactive: Potency [1] | Potency [2] | Potency [3] | Potency [4] | Potency [5] | Potency [6] | Potency [7] | Potency [8] | Potency [9] | Potency [10]
active: Potency [11] 20 µM | Potency [12] 15.9 µM | Potency [13] 5.64 µM

O=S(O)O
inactive: activity change, negative = cytotoxicity [1] -0.356% [at 18.9 µM] | activity change, negative = cytotoxicity [2] -3.11% [at 19 µM] | viability change, negative = cytotoxic [3] 0.444% [at 15.8 µM] | activation [5] -2.31% [at 15.8 µM] | activity, negative = inhibition [14] 0.51% [at 10.5 µM] | activation [15] 0.0945% [at 11.8 µM] | activity change, negative = cytotoxicity [16] 6.89% [at 19 µM] | caspase activation [6] -0.246% [at 19 µM] | activity change, negative = cytotoxicity [7] 9.18% [at 19 µM] | caspase-3/7 activation [8] 0.497% [at 19 µM] | activity change, negative = cytotoxicity [9] -4.78% [at 19 µM] | activation [10] 8.59% [at 19 µM] | activity change, negative = inhibition [17] -20.2% [at 23.6 µM] | activity change, negative = inhibition [11] 0.673% [at 23.6 µM] | activity change, negative = inhibition [12] -8.41% [at 23.6 µM] | activity change, negative = inhibition [13] -6.76% [at 23.6 µM]

Clc1ccc(C(Cn2ccnc2)OCc2ccsc2Cl)c(Cl)c1 (stereo not given)
active: Potency [1] 6.68 µM | Potency [2] 8.41 µM | Potency [7] 21.1 µM | Potency [17] 3.47 µM | Potency [11] 0.347 µM | Potency [13] 4.56 µM
inactive: Potency [3] | Potency [4] | Potency [14] | Potency [8]

Oc1cc2ccccc2cc1O
inactive: Potency [1] | Potency [2] | Potency [3] | Potency [4] | Potency [16] | Potency [7] | Potency [8] | Potency [10]
active: Potency [11] 39.9 µM | Potency [13] 31.7 µM

C/C=C/c1ccc(OC)c(OC)c1
active: Potency [11] 71 µM | Potency [12] 35.6 µM | Potency [13] 25.2 µM
inactive: Potency [1] | Potency [2] | Potency [3] | Potency [4] | Potency [5] | Potency [16] | Potency [6] | Potency [7] | Potency [8] | Potency [10] | Potency [17]

OCCCS
inactive: Potency [1] | Potency [2] | Potency [3] | Potency [4] | Potency [5] | Potency [16] | Potency [6] | Potency [8] | Potency [9] | Potency [10] | Potency [17] | Potency [11] | Potency [12] | Potency [13]

C1CC(COCC2CO2)CCC1COCC1CO1 (stereo not given)
inactive: Potency [1] | Potency [2] | Potency [3] | Potency [4] | Potency [14] | Potency [15] | Potency [16] | Potency [6] | Potency [8] | Potency [9] | Potency [17]

c1ccc(Sc2ccccc2)cc1
inactive: Potency [1] | Potency [2] | Potency [3] | Potency [4] | Potency [5] | Potency [16] | Potency [6] | Potency [7] | Potency [8] | Potency [9] | Potency [10] | Potency [17] | Potency [12]
active: Potency [13] 31.7 µM

[O]=[Zr]
active: Potency [13] 35.4 µM
inactive: Potency [1] | Potency [2] | Potency [3] | Potency [5] | Potency [14] | Potency [15] | Potency [6] | Potency [7] | Potency [8] | Potency [9] | Potency [10]

CC1(C)C(=O)N(CO)C(=O)N1CO
inactive: Potency [1] | Potency [2] | Potency [3] | Potency [5] | Potency [14] | Potency [15] | Potency [16] | Potency [6] | Potency [7] | Potency [8] | Potency [9] | Potency [10] | Potency [17] | Potency [11]

CC(C)(c1cc(Br)c(OCCO)c(Br)c1)c1cc(Br)c(OCCO)c(Br)c1
inactive: Potency [3] | Potency [5] | Potency [8]
active: Potency [1] 29.9 µM | Potency [2] 33.6 µM | Potency [10] 4.75 µM | Potency [11] 6.94 µM | Potency [12] 4.38 µM | Potency [13] 27.6 µM

Cc1cn[nH]c1
inactive: Potency [1] | Potency [2] | Potency [3] | Potency [5] | Potency [16] | Potency [6] | Potency [7] | Potency [8] | Potency [9]

CC1=CCC(=O)O1
inactive: Potency [1] | Potency [2] | Potency [3] | Potency [4] | Potency [5] | Potency [16] | Potency [6] | Potency [7] | Potency [8] | Potency [9] | Potency [10] | Potency [17] | Potency [12] | Potency [13]
